PHOSPHO1 block = blocks human PHOSPHO1 phosphatase activity; AID 1565; inhibition, % at 13.3 µM; 1.1% of 290,000 active; recombinant PHOSPHO1, absorbance phosphatase assay; Q8TCT1; in the data active = inhibition above about 60%
Target sequence (Q8TCT1 whole entry, looked up): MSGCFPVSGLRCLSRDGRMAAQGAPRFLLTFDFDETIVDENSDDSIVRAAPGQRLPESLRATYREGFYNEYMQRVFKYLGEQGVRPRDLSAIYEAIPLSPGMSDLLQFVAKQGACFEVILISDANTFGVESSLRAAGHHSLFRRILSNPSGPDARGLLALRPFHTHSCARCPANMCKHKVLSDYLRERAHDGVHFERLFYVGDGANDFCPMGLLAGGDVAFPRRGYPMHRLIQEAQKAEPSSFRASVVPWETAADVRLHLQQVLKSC
H9c2 protect = protects H9c2 cardiomyocytes from peroxide injury; H2O2 injury protection, ATPLite, 2 h; 0.63% of 360,000 active; protection from H2O2 cell death, % at 20 µM;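 active = compounds giving at least 50% protection of heart cells from peroxide-induced death in the single-dose screen, raw or plate-pattern-corrected value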
ALR H2O2 inh = human ALR oxidase inhibition via reduced H2O2 | purified ALR, DTT oxidation, H2O2 HRP-luminol luminescence | inhibition, % (concentration not given with the values) | 3.8% of 290,000 active;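 active = mean replicate inhibition above about 79%, with every replicate also reaching it, limit read from the data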
Target sequence (P55789 whole entry, looked up): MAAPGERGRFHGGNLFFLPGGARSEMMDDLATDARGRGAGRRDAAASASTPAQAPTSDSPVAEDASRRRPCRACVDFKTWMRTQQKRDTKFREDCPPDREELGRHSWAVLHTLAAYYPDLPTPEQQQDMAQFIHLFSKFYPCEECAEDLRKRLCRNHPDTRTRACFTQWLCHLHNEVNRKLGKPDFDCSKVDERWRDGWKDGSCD
PfG6PD inh = PfG6PD (Plasmodium falciparum) enzyme inhibition; PfGluPho enzyme, NADPH resazurin-diaphorase fluorescence; 0.78% of 350,000 active; inhibition, % at 20 µM; AID 504690;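 active = inhibition reaching at least a set limit at 20 µM in the primary screen, cut at about 59% in these data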
PfM18AAP inh = blocks P. falciparum M18 aspartyl aminopeptidase; recombinant PfM18AAP, H-Glu-NHMec fluorogenic cleavage; inhibition, % at 7.35 µM; 1.2% of 290,000 active; AID 1822;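 active = inhibition above the campaign mean inhibition over all tested compounds plus 3 SD, cut at about 28% in these data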
Large screens that a line does not name were inactive. The list is not random: actives were taken first. Their share in the collection is about 5.6%.

CC(C)(C)C1CCc2c(sc(N)c2C(N)=O)C1 (stereo not given)	PHOSPHO1 block 83
Cc1cccc(N2CCN(Cc3nc(CC4CC4)no3)CC2)n1	PHOSPHO1 block 60
COc1ccc(N2CCN(CC(O)COc3ccc(C)cc3C)CC2)cc1 (stereo not given)	ALR H2O2 inh 79
COc1ccc(OCC(=O)Nc2ccc3c(c2)nc(CCN2CCN(C)CC2)n3C)cc1	PHOSPHO1 block 70
COc1ccc(NC(=S)Nc2ncccc2C)cc1OC	ALR H2O2 inh 83.1
O=C(CCS(=O)(=O)c1ccccc1)N(CCCN1CCOCC1)c1nc2ccccc2s1	ALR H2O2 inh 98 (no result: PHOSPHO1 block, PfM18AAP inh)
COC(=O)c1ccc(COc2ccc(/C=N/O)cc2)o1	ALR H2O2 inh 98
Cn1c(/C=C/c2cccc([N+](=O)[O-])c2)c([N+](=O)[O-])c(=O)n(C)c1=O	ALR H2O2 inh 98
COc1cc(C2C(c3ccccc3)C(c3cc(OC)cc(=O)o3)C2c2ccccc2)oc(=O)c1 (stereo not given)	none (no result: PHOSPHO1 block, ALR H2O2 inh, PfM18AAP inh)
Cc1cc(C(=O)N2CCCC(Nc3ccccc3)C2)c2ccc(F)cc2n1 (stereo not given)	ALR H2O2 inh 99
O=S(=O)(NCCCN1CCN(c2ccccc2F)CC1)c1cccc2cccnc12	ALR H2O2 inh 95.3
O=C1NC2(CCCC2)C(=O)N1CCS(=O)(=O)Oc1ccccc1	PHOSPHO1 block 64.7
Fc1ccc(-c2n[nH]c(=S)n2CC2CCCO2)cc1 (stereo not given)	PHOSPHO1 block 88
CCNC(=O)C1(C)CCCN(C(=O)c2ccc(C(F)(F)F)nc2C)C1 (stereo not given)	none (no result: PHOSPHO1 block, ALR H2O2 inh, PfG6PD inh, PfM18AAP inh)
CCC(=O)n1nc(-c2ccco2)nc1N	PHOSPHO1 block 67
Cc1ccc(CN2CCC2(C)C(=O)NC2CCc3ccccc32)cc1 (stereo not given)	none (no result: PHOSPHO1 block, ALR H2O2 inh, PfG6PD inh, PfM18AAP inh)
COC(=O)CCC(=O)OC1(C)C(=O)C2=CN(Cc3ccc(OC)cc3)C(c3ccc(OC)cc3)=CC2=C(Br)C1=O (stereo not given)	none (no result: PHOSPHO1 block, PfM18AAP inh)
CC(C)CCNC(=O)C1CCC(=O)N1CCc1ccccc1 (stereo not given)	none (no result: ALR H2O2 inh)
Cc1cccc(S(=O)(=O)NC(=O)C2(C)CCN2C(=O)Cc2ccccc2)c1 (stereo not given)	none (no result: PHOSPHO1 block, ALR H2O2 inh, PfG6PD inh, PfM18AAP inh)
Nc1ccc2nc(CCCCCCCCc3nc4ccc(N)cc4[nH]3)[nH]c2c1	ALR H2O2 inh 96
COc1ccc(N2CSC3=C(C#N)C(c4cccs4)CC(=O)N3C2)cc1 (stereo not given)	PHOSPHO1 block 89, PfM18AAP inh 43
c1ccc(-c2nnc(SCc3nc4ccccc4[nH]3)n2Cc2ccco2)cc1	PHOSPHO1 block 96
O=C(CC1CCC1)Nc1cccc2c([N+](=O)[O-])cccc12	none (no result: PHOSPHO1 block, PfM18AAP inh)
CCN1CCN(C(=S)NC(=O)c2cccc(Br)c2)CC1	none (no result: PHOSPHO1 block, PfM18AAP inh)
COC(=O)c1ccc2c(c1)C(C)(C)C(/C=C/c1ccccc1O)=[N+]2C	ALR H2O2 inh 87.2
COc1cccc(Nc2nc(-c3sc(NC(=O)c4ccco4)nc3C)cs2)c1	H9c2 protect 50
Cc1nc(N=Nc2ccc(O)cc2)n[nH]1	ALR H2O2 inh 94.1
COc1cc(/C=C2\SC(=O)N(CC(=O)Nc3cccc(C)c3)C2=O)cc([N+](=O)[O-])c1O	PHOSPHO1 block 62.2 (no result: ALR H2O2 inh)
Cc1cccc(C)c1Nc1c(-c2ccc(N3CCOCC3)cc2)nc2cnccn12	ALR H2O2 inh 99
CCNC(=S)NNC(=O)c1cc(-c2cccc(C)c2)nc2ccccc12	PHOSPHO1 block 72
COC(=O)c1[nH]c2ccc(C)cc2c1NC(=O)CN1CCN(c2ccccc2)CC1	none
COc1cc(C=NN2CCCCC2)cc(OC)c1OC	none (no result: PHOSPHO1 block, ALR H2O2 inh, PfM18AAP inh)
CCn1c(SCC(=O)Nc2ccccc2Cl)nnc1C1CC1	none
COC(=O)c1ccccc1NC(=O)/C=C/c1cc(OC)c(OC)c(OC)c1	H9c2 protect 57
Cc1ccc(N/N=C(\C#N)C(=N)N2CCCCC2)cc1	ALR H2O2 inh 98.8
CCOC(=O)c1[nH]c2cc(OC)c(OC)cc2c1NC(=O)CN(C)C1CCCCC1	ALR H2O2 inh 97
CCc1ccc(/C=C2\SC(=S)N(CCCC(=O)N3CCCC3)C2=O)cc1	none (no result: PHOSPHO1 block, ALR H2O2 inh, PfM18AAP inh)
Nc1cc2nsnc2cc1Br	PfG6PD inh 99
COc1ccc(N2CCN(C(=O)CNC(=O)Cc3ccccc3)CC2)cc1	ALR H2O2 inh 79 (no result: PHOSPHO1 block)
O=C(O)c1cccc2c1-c1ccccc1/C2=N\Nc1ccccc1	ALR H2O2 inh 99.1
CSc1ccccc1NC(=O)CSc1nnc(COc2ccccc2)o1	none
COC(=O)c1cn(NC(=O)Cn2nc([N+](=O)[O-])c(Br)c2C)c(=O)c2ccccc12	none
COc1ccc(OC)c(S(=O)(=O)NCC(c2cccs2)N2CCc3ccccc3C2)c1 (stereo not given)	none (no result: PHOSPHO1 block, PfM18AAP inh)
Cn1cccc1/C=N/N1CCN(c2ccccc2)CC1	ALR H2O2 inh 93.7
S=C1NC2=C(CCC/C2=C\c2ccccc2)C(c2ccccc2)N1 (stereo not given)	none
C[C@@H]1CN([C@@H](C)CO)S(=O)(=O)c2ccc(Br)cc2O[C@@H]1CN(C)C(=O)NC1CCCCC1	none (no result: PHOSPHO1 block, ALR H2O2 inh, PfM18AAP inh)
CC(NC(=O)c1cc2ccccc2oc1=O)c1ccccc1 (stereo not given)	none
Oc1ccccc1C=Nc1cccc2ccccc12	none
Cc1ccc(NC(=O)CSc2nc(NS(=O)(=O)c3ccc(C)cc3)cc(=O)[nH]2)cc1	ALR H2O2 inh 98
Nc1cccc2c1C(=O)N(C(=O)/C=C/c1cccc(F)c1)C2=O	ALR H2O2 inh 98
CCc1cccc(CC)c1-n1c(SCC(=O)N2CCCc3ccccc32)nc(O)cc1=O	none (no result: PHOSPHO1 block, PfM18AAP inh)
COCCNC(=O)C1(C)CCCN(C(=O)c2ccccc2F)C1 (stereo not given)	none (no result: PHOSPHO1 block, ALR H2O2 inh, PfG6PD inh, PfM18AAP inh)
C#CCN1[C@@H]2CCN(C2)c2cc(Br)ccc2S1(=O)=O	none (no result: PHOSPHO1 block, ALR H2O2 inh, PfM18AAP inh)
Oc1[nH]c2ccccc2c1C=Nc1ccccc1	none (no result: ALR H2O2 inh)
COc1cc(C(=O)ON=C2C(C)=CC(=O)C=C2C)cc(OC)c1OC	ALR H2O2 inh 99
O=c1[nH]c(C(F)(F)C(F)(F)C(F)(F)F)no1	none (no result: PHOSPHO1 block, ALR H2O2 inh, PfM18AAP inh)
N#Cc1sc(NCc2ccccc2)nc1Cl	PHOSPHO1 block 62
O=C1/C(=C/c2ccco2)SC(=S)N1CC1CCCO1 (stereo not given)	none
Cc1ccc(-c2nc3c(c(SCC(=O)N4CCOCC4)n2)Cc2c(CO)cnc(C)c2O3)cc1	none
CCCN1CCN(C(=O)CS(=O)(=O)Cc2nc(-c3cccc(OC)c3)oc2C)CC1	none
Cc1cc(C)n2nc(SCC(=O)Nc3ccc(F)cc3[N+](=O)[O-])nc2n1	none (no result: PHOSPHO1 block, ALR H2O2 inh, PfM18AAP inh)
COc1cccc(Oc2nnnn2-c2ccccc2)c1	none
COc1ccc(CCNC(=O)CCn2c(SCC(=O)N3CCCC3)nc3ccccc3c2=O)cc1OC	none
O=C(c1ccccc1)N1CCN=C1SCc1ccc([N+](=O)[O-])cc1	ALR H2O2 inh 99
COc1ccc(N2CCN(C(=O)CCc3ccccc3)CC2)cc1	ALR H2O2 inh 97
CN(C1CCCCC1)S(=O)(=O)c1ccc(SCC(=O)C(C)(C)C)nc1	none (no result: PHOSPHO1 block, PfM18AAP inh)
O=C(O)c1cccc(S(=O)(=O)Nc2ccccc2Oc2ccccc2)c1	none (no result: PHOSPHO1 block, ALR H2O2 inh, PfM18AAP inh)
